# Results taken from the supplement of paper PMC6555819.
# Test system: VDR:RXRa (NR concentration 270 nM, RXRa partner concentration 90 nM)
# Assay: PBM binding z-score (relative to random genomic background probes); higher = stronger binding; sequences stand for … in GC…GCGATTGACAGCGTAGAATGAAGG
# Protocol: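 Protein-binding microarray (Agilent 4x180K custom design, double-stranded 60-nt probes: 5' GC cap, 34-nt variable region, 24-nt constant primer region; full probe sequence given). Purified or IVT nuclear receptor:RXRα heterodimers (3:1 NR:RXRα, mostly 270:90 nM) or homodimers were incubated for 1 h in PBS with 2% milk and no ligand, then detected with Alexa488 antibodies. Fluorescence from o1-orientation probes (~5 replicates averaged) was converted to z-scores against 500 random hg19 background probes. Variable regions are seed direct-repeat (DR0–DR5) sites, all their single-nucleotide variants and half-site ablations.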
row,Sequence,PBM binding z-score
1,TCTCGGAGGACACGAAAAGTCAGAGCTCGACATC,-0.0283
2,CGTCTAAGGTCAAAGGTCAGTGAAGAGATGACGG,6.78
3,ATATGTAGGTTAGGGTAATTCAGAAAGTAGGGAA,1.09
4,ATCGAAAGGTCGTGAGGTGAGTACACAGAAAGGC,4.14
5,CGAACTAGGTCAATGGACAGTGAAAGGCGACGTA,0.802
6,CGTCAAAGTTAAAGGTAACGTAACAGAAAGCAGC,0.291
7,CGTCCAAGGTCAAGGTGAGTGAAAGAGACTCGAA,4.01
8,CTATGTAGATTAAGGGGGTCATTCAGTTTGAAAG,6.53
9,TAGCCTAAGTCATGGGCCAGTATACCACGCGAAC,-0.25
10,ATATGTAGGTTAGGGTCAATCAGAAAGTAGGGAA,3.8
11,TCTCGGAGGACACGAAAGGGCAGAGCTCGACATC,-0.0327
12,TTACCAAGGTGAACTGAGGTCGTTGATCCAACTC,5.77
13,AGTCAAAGTTCAGCACGAGGTAACGTAAAGCACG,3.25
14,CGAACTGGGTCACCAGGACAGTGAAGAGGTTGGA,2.13
15,CGAACTACGTCAAAGGACAGTGAAAGGCGACGTA,-0.443
16,CCGAGTCGGTTACGAGGGGGCATTCAGTGCGAAT,3.65
17,CCGACTGGGGCAAAGGTCACCATACTCAGTACGA,4.7
18,ACTAGTTGGTCAGCTGAGGTCACACTCAATTCGG,4.54
19,ACTCGGAGGACAAAGGTCACAGCTACGCCAGTGA,4.95
20,ACTAGCAGGCCAAGGGTGACTCAAGATTAGTCCG,-0.401

row,Sequence,PBM binding z-score
1,ATCTCTAGGTGAAAGTTCAGTGAATCCCGAGGAT,1.83
2,CGTCCAAGGTCACAGGAGGTCAGTGAAGACAGAT,6.62
3,CCGAGTAGGTTACGAGGGGGCATGCAGTGCGAAT,4.63
4,ACTAATTGGTCAGCTGAGGTCACACACAATTCGG,4.77
5,CGTCCAAGGGCAGCAGGTCAGTGAAAGCGACGTG,0.17
6,ATCGAAAGGTCGACGAGGTGAGAATACACCGTTT,5.52
7,ATATGTAGGTAACATCCGGGTCATTCAGGCTATG,3.75
8,ATACCAAGGTTATCGTGAGGTCGTTGATACTAAC,4.98
9,TAGCCTAGGTCAGATCGGGCGAGTATACGCTATA,0.506
10,CCTGCTAGGTCAATGGTCAGCTCAAGCAGCTCGC,0.923
11,GACACAGGGTCAGCTAGAGGCCAGAGTATGGAAA,3.19
12,TCGAGTAGGTAACGGGGGCATTCAGGGATGAAGA,3.38
13,CGGACTAGGTCAAAGGACAGTGAAAGGCGACGTA,1.16
14,AGTCAAAGTTCATCTTGGTAACGTAAGATATGCT,4.41
15,TCGAGTAGGTTACGGGGGCATGCAGGGATGAAGA,3.43
16,CGAAGTAGGTCAAAGGACAGTGAAAGGCGACGTA,1.9
17,CAAACTAGGTCACAGAGGTCAAACTCCGTGCGTA,8.03
18,ATCGAAAGGTCGTGACGTGAGTATACAGAAAGGC,3.03
19,CGAACTAGGTCACCAGGACAGTGAAGAGGTTGGA,1.93
20,CCTGCTAGGACAATGGTCAGCTAAAGCAGCTCGC,-0.832
